A short description of test [1]: qHTS assay to identify small molecule antagonists of the sonic hedgehog signaling (Shh) pathway (AID 1259369; calls by dose curve; also: nearly all actives have a fitted effect of over 45% in size). The essentials:
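Inhibition of Shh signalling is measured as reduced Gli1-response-element firefly luciferase output in an NIH/3T3-derived stable reporter clone stimulated with conditioned medium for 24hr.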
(qHTS replaces the single test concentration by a dilution series.)

The nature of test [2]: qHTS assay to identify small molecule agonists of the androgen receptor (AR) signaling pathway in the presence of an antagonist - cell viability counter screen (AID 1259379).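 Also: MDA-kb2 human breast cancer cells carrying an MMTV luciferase reporter; series mostly up to about 92 µM; nearly all actives have a fitted effect of over 25% in size.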 The essentials:
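Fluorescence from CellTiter-Fluor, added after 15 hr and read 1 hr later, gave cell viability. Cells were MDA-kb2 exposed to compounds (15 concentrations) in the presence of 3.0uM nilutamide at 37C, 0% CO2.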

Test [3] is described as follows: qHTS assay to identify small molecule agonists of the estrogen receptor beta (ER-beta) signaling pathway - cell viability counter screen (AID 1259380). Also: nearly all actives have a fitted effect of over 30% in size. Also: potency is read from the fitted curve at half-maximal effect. The essentials: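 Same-well viability counter screen. Cells: ER-beta-UAS-bla HEK293T, plated 6 hr before compound, in 2% charcoal-stripped FBS. Compound exposure 16 hr, 37C; viability by CellTiter-Glo luminescence after 30 min at room temperature.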

Test [4] in a line: qHTS assay to identify small molecule antagonists of the estrogen receptor beta (ER-beta) signaling pathway - cell viability counter screen (AID 1259382).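 Also: HEK293T cells carrying ER-beta-UAS-bla reporter stimulated with estradiol; series mostly up to about 92 µM; nearly all actives have a fitted effect of over 55% in size.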 The essentials:
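Following a 6 hr plating period, HEK293T cells carrying a UAS-driven beta-lactamase reporter under ER-beta control received compounds and 1nM E2 (final). After 16 hr at 37C and 2 hr substrate loading, CellTiter-Glo luminescence indicated viability.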

Test [5] has as its target Estrogen receptor (Homo sapiens) (UniProt P03372). Nature of the test: qHTS assay to identify small molecule agonists of the estrogen receptor alpha (ER-alpha) signaling pathway in the presence of an antagonist (AID 1259383; calls by dose curve; also: top concentration of the series differs between compounds; nearly all actives have a fitted effect of over 15% in size). The essentials: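 Cells are hormone-deprived for 5 days (charcoal-stripped FBS, no phenol red), plated for 24hr, spiked with 10.0nM ICI-182,780, then dosed at 15 concentrations. After 22hr at 37C, ONE-Glo luminescence reports ERE-luciferase activity.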

Test [6] addresses Progesterone receptor (Homo sapiens) (UniProt P06401). In words: qHTS assay to identify small molecule agonists of the progesterone receptor (PR) signaling pathway (AID 1346784; calls by dose curve; also: nearly all actives have a fitted effect of over 30% in size). The essentials: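 Compounds were tested for PR agonism in HEK 293T cells bearing a beta-lactamase gene under UAS control. Treatment lasted 16 hr at 37C; signal came from fluorescence of a FRET substrate.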

Test [7] shares this target. Nature of the test: qHTS assay to identify small molecule antagonists of the progesterone receptor (PR) signaling pathway (AID 1346795; active = well fitted inhibition curve with a large enough effect in the signal ratio in the repeat runs, not every such curve was filed as active; the % refers to the signal ratio). The essentials: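 In HEK293T cells bearing the PR-UAS-bla reporter, compound effects on promegestone-driven (1 nM) beta-lactamase expression are assessed after 16 hr using a fluorescent FRET substrate incubated 2 hr at room temperature.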

Test [8] can be described thus: qHTS assay to identify small molecule antagonists of the progesterone receptor (PR) signaling pathway - cell viability counter screen (AID 1346798). Also: series mostly up to about 92 µM; nearly all actives have a fitted effect of over 50% in size. The essentials:
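Following a 4 hr attachment, PR-UAS-bla HEK293T cells in charcoal-stripped FBS medium were exposed to compounds with R5020 for 16 hr; CellTiter-Glo was added and luminescence read after 30 min at room temperature.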

Test [9] can be described thus: qHTS assay to identify small molecule agonists of the progesterone receptor (PR) signaling pathway - cell viability counter screen (AID 1346799; calls by dose curve; also: nearly all actives have a fitted effect of over 45% in size). The essentials: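 Here, 3,000 PR-UAS-bla HEK293T cells per well were treated with compounds for 16 hr after a 6 hr preincubation at 37C and 5% CO2; cell viability is the CellTiter-Glo luminescence signal.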
The nature of test [10]: qHTS assay to identify small molecule antagonists of the TGF-beta/Smad signaling pathway - cell viability counter screen (AID 1346824). Also: nearly all actives have a fitted effect of over 50% in size. The essentials: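 SBE-bla HEK 293T cells were plated overnight at 37 C, then given compounds in DMSO plus TGF-beta1 (added as 0.25 ng/mL solution) for 5 hr. After the bla read, CellTiter-Glo was added to the same wells and luminescence read after 30 min at room temperature.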

Test [11] is described as follows: qHTS assay to identify small molecule agonists of the TGF-beta/Smad signaling pathway - cell viability counter screen (AID 1346829). Also: top concentration of the series differs between compounds; nearly all actives have a fitted effect of over 45% in size. The essentials:
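Luminescence from CellTiter-Glo, read after a 30 min room-temperature incubation, gives cell viability of SBE-bla HEK 293T cells treated 5 hr with compounds at 37 C.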

Test [12] is described as follows: qHTS assay to identify small molecule agonists of the TGF-beta/Smad signaling pathway (AID 1346859; active = well fitted activation curve with a large enough effect in the signal ratio in the repeat runs, not every such curve was filed as active; the % refers to the signal ratio; also: series mostly up to about 77 µM). The essentials: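 Each well held 4,000 SBE-bla HEK 293T cells incubated overnight before compound addition; 5 hr later the cleavable FRET substrate went on for 2 hr at room temperature, and fluorescence was read at two emissions.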
In test [13] the target is Thyrotropin-releasing hormone receptor (Homo sapiens) (UniProt P34981). Nature of the test: qHTS assay to identify small molecule antagonists of the thyrotropin-releasing hormone receptor (TRHR) signaling pathway (AID 1346877; active = well fitted inhibition curve with a large enough effect in the repeat runs, not every such curve was filed as active; also: series mostly up to about 51 µM). The essentials:
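Cells (TRHR-HEK293) are plated and kept 18 h at 37 °C/5% CO2. A calcium-sensitive dye is added for 2 h, compound follows for 5 min at room temperature, and TRH is then given at 1 nM final.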

Test [14] has the same target. In words: qHTS assay to identify small molecule agonists of the thyrotropin-releasing hormone receptor (TRHR) signaling pathway (AID 1346891; calls by dose curve; also: series mostly up to about 58 µM). The essentials:
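Screening of agonists relied on calcium signalling in HEK293 cells expressing human TRHR: dye loading 2 h at 37 °C preceded compound addition and a 3-min fluorescence time course.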

Test [15] in a line: qHTS assay to identify small molecule agonists or antagonists of the thyroid stimulating hormone receptor (TSHR) signaling pathway - wild type cell line counter screen (AID 1259384; calls by dose curve). The essentials: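 Wild-type HEK293 cells were plated 18 h at 37 C/5% CO2, pin-dosed with compound plus Ro20-1724 medium, held 30 min at room temperature, then given cAMP-d2 and anti-cAMP-cryptate; fluorescence was read after 1 h. Fifteen concentrations, triplicate.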

Test [16] concerns the target Thyrotropin receptor (Homo sapiens) (UniProt P16473). Nature of the test: qHTS assay to identify small molecule antagonists of the thyroid stimulating hormone receptor (TSHR) signaling pathway (AID 1259385; calls by dose curve; also: nearly all actives have a fitted effect of over 20% in size). The essentials:
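TSHR-HEK293 cells were plated and held 18 h at 37C/5% CO2, then given compound plus Ro20-1724 and stimulated with TSH at 1.5 ng/mL final. After 30 min at room temperature, cAMP was detected with cAMP-d2/anti-cAMP-cryptate (1 h) by fluorescence.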

A short description of test [17]: qHTS assay to identify small molecule agonists of the estrogen receptor alpha (ER-alpha) signaling pathway in the presence of an antagonist - cell viability counter screen (AID 1259386).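 Also: series mostly up to about 92 µM; cells exposed to compounds for 22 h at 37 °C before the viability read; nearly all actives have a fitted effect of over 30% in size.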 The essentials:
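Cells are starved of estrogens for 5 days in charcoal-stripped serum, seeded for 24hr and co-treated with ICI-182,780 (10.0nM final) and test compounds. After 22hr at 37C, viability is read as CellTiter-Fluor fluorescence.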

SMILES strings stand for the structures. Unmarked numbers belong to inactive results. Records with an inconclusive call do not appear. The source made the active and inactive calls. Unless noted, calls follow the shape of the dose curve; as a rule, active = well fitted curve in the direction sought with a large enough effect in the repeat runs; inconclusive = weak or mixed curves; inactive = no such curve, though single readings can be large; an effect the other way counts as inactive or inconclusive.

In PubChem BioAssay (Tox21) one finds Potency and outcome data, which are given here for 9 compounds.

Sequence of Estrogen receptor (Homo sapiens) (P03372 whole entry, looked up): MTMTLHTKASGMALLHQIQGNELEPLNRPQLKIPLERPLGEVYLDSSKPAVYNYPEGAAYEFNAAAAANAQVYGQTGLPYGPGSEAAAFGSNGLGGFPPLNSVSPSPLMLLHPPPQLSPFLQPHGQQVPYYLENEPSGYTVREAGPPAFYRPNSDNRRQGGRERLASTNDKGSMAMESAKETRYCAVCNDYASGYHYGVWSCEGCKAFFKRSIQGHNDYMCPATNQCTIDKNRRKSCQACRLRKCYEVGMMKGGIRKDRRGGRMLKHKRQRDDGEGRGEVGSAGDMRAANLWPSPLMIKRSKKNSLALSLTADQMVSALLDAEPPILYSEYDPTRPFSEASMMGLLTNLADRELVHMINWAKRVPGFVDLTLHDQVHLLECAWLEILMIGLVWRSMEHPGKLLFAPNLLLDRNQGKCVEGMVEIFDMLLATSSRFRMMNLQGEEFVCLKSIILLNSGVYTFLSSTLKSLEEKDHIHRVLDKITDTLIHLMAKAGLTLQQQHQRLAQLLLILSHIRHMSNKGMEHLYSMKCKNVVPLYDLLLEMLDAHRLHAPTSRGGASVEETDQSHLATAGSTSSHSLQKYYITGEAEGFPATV
Sequence of Progesterone receptor (Homo sapiens) (P06401 whole entry, looked up): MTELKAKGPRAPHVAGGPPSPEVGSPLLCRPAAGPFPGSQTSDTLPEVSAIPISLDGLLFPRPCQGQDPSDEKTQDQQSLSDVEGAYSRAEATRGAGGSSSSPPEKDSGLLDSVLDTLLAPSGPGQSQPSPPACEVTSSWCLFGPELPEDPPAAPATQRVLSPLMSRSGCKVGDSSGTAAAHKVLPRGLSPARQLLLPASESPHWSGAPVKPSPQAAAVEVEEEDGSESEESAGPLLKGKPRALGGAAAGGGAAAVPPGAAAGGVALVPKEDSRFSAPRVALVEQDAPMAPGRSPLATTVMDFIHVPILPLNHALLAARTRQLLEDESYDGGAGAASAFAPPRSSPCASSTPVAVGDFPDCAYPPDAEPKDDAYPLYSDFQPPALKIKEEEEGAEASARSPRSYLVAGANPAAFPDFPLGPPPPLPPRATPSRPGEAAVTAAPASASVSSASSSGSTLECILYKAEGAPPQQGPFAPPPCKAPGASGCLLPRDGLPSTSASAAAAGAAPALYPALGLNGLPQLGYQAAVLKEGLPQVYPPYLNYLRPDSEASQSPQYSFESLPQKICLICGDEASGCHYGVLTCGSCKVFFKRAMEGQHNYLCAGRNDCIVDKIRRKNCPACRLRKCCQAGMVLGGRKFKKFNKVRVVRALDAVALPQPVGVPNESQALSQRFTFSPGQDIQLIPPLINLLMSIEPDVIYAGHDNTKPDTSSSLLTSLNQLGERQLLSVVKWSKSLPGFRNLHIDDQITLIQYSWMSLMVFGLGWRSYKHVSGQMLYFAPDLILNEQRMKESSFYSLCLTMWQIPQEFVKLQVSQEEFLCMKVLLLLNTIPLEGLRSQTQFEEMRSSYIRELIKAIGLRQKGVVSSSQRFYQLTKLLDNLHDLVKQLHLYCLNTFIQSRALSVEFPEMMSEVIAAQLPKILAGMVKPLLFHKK
Sequence of Thyrotropin receptor (Homo sapiens) (P16473 whole entry, looked up): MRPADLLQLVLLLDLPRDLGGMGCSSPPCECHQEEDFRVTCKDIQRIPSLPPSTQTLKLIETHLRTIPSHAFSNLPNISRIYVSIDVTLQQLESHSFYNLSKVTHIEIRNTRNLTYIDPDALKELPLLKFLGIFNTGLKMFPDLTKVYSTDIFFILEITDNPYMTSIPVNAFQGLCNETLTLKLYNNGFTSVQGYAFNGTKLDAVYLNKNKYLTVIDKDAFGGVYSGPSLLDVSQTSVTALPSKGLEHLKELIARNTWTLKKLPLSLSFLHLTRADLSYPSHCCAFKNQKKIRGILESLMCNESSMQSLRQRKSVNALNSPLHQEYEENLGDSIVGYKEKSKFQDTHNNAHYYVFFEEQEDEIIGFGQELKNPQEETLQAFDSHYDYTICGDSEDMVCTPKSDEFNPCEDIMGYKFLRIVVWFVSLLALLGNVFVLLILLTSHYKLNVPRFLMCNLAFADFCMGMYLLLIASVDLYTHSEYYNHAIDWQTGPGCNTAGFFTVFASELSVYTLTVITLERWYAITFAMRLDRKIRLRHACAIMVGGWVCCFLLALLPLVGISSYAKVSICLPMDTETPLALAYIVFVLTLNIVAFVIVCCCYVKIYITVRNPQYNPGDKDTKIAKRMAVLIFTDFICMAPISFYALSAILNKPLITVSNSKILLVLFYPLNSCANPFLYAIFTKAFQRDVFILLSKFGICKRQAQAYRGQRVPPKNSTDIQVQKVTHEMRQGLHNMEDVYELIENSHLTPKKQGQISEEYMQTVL
Sequence of Thyrotropin-releasing hormone receptor (Homo sapiens) (P34981 whole entry, looked up): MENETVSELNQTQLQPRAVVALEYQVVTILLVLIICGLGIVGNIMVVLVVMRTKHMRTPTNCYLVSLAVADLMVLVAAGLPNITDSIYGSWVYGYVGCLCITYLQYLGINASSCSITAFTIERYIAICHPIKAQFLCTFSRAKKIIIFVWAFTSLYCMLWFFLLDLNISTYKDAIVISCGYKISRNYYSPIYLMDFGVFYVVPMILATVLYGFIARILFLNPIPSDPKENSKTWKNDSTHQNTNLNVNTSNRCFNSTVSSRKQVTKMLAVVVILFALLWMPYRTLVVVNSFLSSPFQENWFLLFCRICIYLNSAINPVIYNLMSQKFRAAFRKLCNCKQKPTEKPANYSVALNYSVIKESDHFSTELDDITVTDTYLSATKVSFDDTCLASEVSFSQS

Regarding `Cc1cc2c(s1)Nc1ccccc1N=C2N1CCN(C)CC1`, the Potency result in test [1], in [2], in test [3], in test [5], in test [6] and in [7] was “inactive” throughout. Moreover, the Potency result in test [8], in test [9] and in [14] was “inactive” in each case. In addition, the call in [4], in test [10], in [11], in test [12] and in [13] was inactive.
For the compound `O=Cc1ccc(F)c(Br)c1`, the Potency result in [1], in test [2], in test [16], in test [17], in test [6] and in test [7] was “inactive” each time. The Potency entry in [9] and in [14] was “inactive” throughout. Further, the call in [4], in test [15], in [10], in test [11], in test [12] and in test [13] was inactive.
As to `CC(=O)Nc1ccc(C)c(Cl)c1`, the Potency result in test [1], in test [2], in test [3], in test [16], in test [17] and in test [6] was “inactive” each time. Besides, the Potency entry in [7], in test [8], in test [9] and in test [14] was “inactive” each time. The call in [4], in [15], in test [10], in test [11], in test [12] and in test [13] was inactive.
As to `CCCOCCC`, the Potency result in test [1], in [2], in test [3], in [5], in test [16] and in test [17] was “inactive” throughout. For the same compound, the Potency result in [7] and in test [14] was “inactive” each time. Also, the outcome in [4], in test [15], in test [10], in test [11], in [12] and in test [13] was inactive.
For `COc1ccc2nc(NC(=O)Nc3ccccc3)sc2c1`, the Potency result in test [1], in [2], in [16], in test [17], in [6] and in [9] was “inactive” throughout. For the same compound, the Potency result in [14] was “inactive”. Moreover, the Potency in test [3] is 10.6 µM (active). For the same compound, the result in test [15], in test [10], in test [11], in test [12] and in test [13] was inactive.
`CCN(CC)CCNC(=O)COc1ccc(Cl)cc1`: the Potency result in [1], in test [2], in [3], in test [16], in test [17] and in test [6] was “inactive” each time. Further, the Potency result in test [9] is “inactive”. Further, the compound was classed as inactive in test [4], in [15], in [10], in test [11], in [12] and in [13].
Regarding `CC1CN(c2ccccc2)NC1=O` (centres undefined), the Potency entry in [1], in test [2], in [16], in test [17], in [8] and in test [9] was “inactive” each time. Besides, the Potency result in test [14] is “inactive”. The compound was classed as inactive in [4], in [15], in [10], in test [11], in [12] and in [13].
`C=CC1CO1` (centres undefined): the Potency entry in test [1], in test [2], in test [16], in [17], in [7] and in test [9] was “inactive” each time. The Potency result in test [14] is “inactive”. For the same compound, the call in [4], in test [15], in test [10], in test [11], in [12] and in [13] was inactive.
Regarding `CCCCN1C[C@H](O)[C@@H](O)[C@H](O)[C@H]1CO`, the Potency entry in test [1], in [2], in [3], in test [5], in test [16] and in test [17] was “inactive” throughout. The Potency entry in test [7] and in test [9] was “inactive” throughout. In addition, the call in [4], in test [15], in [10], in test [11], in test [12] and in [13] was inactive.
